Compounds with a hit are over-represented: about 3.9% of the library has one in this group of screens.
ALR H2O2 inh: inhibitors of human ALR sulfhydryl oxidase, primary screen, biochemical, H2O2 detection, HRP-luminol luminescence, single point; inhibition, % (concentration not given with the values); AID 485317, 2010; actives 3.8% (n = 290,000); purified ALR, DTT oxidation; FAD-linked sulfhydryl oxidase ALR (Homo sapiens), P55789;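 active = mean replicate inhibition above about 79%, with every replicate also reaching it, limit read from the data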
SUMO Mot1 rescue: yeast Mot1-301 growth rescue at high temperature, primary screen, SUMOylation pathway inhibitor project, S. cerevisiae, ATP luminescence, 38.5C | actives 1% (n = 320,000) | AID 2716, 2010 | S. cerevisiae Mot1-301 growth rescue; percent above DMSO median, 100 means doubled | growth rescue, % at 18.8 µM;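 active = every valid replicate shows activation above 250% relative to neutral control wells; inactive = the rest, any valid replicate at or below 250%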;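 also: OY570 slx delta 5 strain wells were the positive control but not used for scaling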
CASP6 VEID inh: human caspase-6 inhibitors, primary screen, biochemical, VEID-R110 fluorescence, single point, set 2 | actives 0.53% (n = 350,000) | P55212 | purified caspase-6, Z-VEID-R110 cleavage fluorescence | inhibition, % at 12.5 µM;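 active = mean inhibition across replicates at least about 35%, with every replicate also reaching that limit, limit read from the data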;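 also: 0% = median of neutral control wells and 100% = no fluorescence left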
Glyco luc inh: increase of ERlucT glycosylation luciferase signal, primary screen, N-linked glycosylation inhibitor project, D54 ERlucT cells, luminescence, set 2; D54 ERlucT glycosylation luciferase reporter, 24 h; percent of 100 nM tunicamycin response; reporter increase, % at 12.5 µM; actives 0.23% (n = 360,000); AID 588692, 2011;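 active = mean luciferase reporter signal, scaled so untreated is 0 and the glycosylation-blocking control 100, at or above a set limit in every replicate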;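 also: luciferase carries N-glycosylation sites so blocking glycosylation raises the light; 0% = median of neutral control wells and 100% = median of 100 nM tunicamycin wells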
CDK5 p35 inh: inhibitors of human CDK5/p35 kinase, primary screen, biochemical, single concentration; Recombinant CDK5/p35, ADP-Glo luminescence, 60 min; actives 0.01% (n = 330,000); AID 488839, 2010; inhibition, % at 10 µM; Cyclin-dependent kinase 5 (Homo sapiens) + Cyclin-dependent kinase 5 activator 1 (Homo …;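 active = highest replicate inhibition of at least 50% and at least 75% of replicates reaching 50%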;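 also: plate controls were DMSO neutral control for no effect and GW8510 at 10 µM for full effect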
NSD2 inh: NSD2 histone methyltransferase inhibitors, primary screen, biochemical, AlphaScreen, single concentration, set 2. Histone-lysine N-methyltransferase NSD2 (Homo sapiens), O96028. NSD2 peptide methylation, 120 min. inhibition, % at 12.5 µM. actives 0.54% (n = 310,000). AID 743445, 2014; in the data active = inhibition above about 50%
Target sequence (O96028 whole entry, looked up): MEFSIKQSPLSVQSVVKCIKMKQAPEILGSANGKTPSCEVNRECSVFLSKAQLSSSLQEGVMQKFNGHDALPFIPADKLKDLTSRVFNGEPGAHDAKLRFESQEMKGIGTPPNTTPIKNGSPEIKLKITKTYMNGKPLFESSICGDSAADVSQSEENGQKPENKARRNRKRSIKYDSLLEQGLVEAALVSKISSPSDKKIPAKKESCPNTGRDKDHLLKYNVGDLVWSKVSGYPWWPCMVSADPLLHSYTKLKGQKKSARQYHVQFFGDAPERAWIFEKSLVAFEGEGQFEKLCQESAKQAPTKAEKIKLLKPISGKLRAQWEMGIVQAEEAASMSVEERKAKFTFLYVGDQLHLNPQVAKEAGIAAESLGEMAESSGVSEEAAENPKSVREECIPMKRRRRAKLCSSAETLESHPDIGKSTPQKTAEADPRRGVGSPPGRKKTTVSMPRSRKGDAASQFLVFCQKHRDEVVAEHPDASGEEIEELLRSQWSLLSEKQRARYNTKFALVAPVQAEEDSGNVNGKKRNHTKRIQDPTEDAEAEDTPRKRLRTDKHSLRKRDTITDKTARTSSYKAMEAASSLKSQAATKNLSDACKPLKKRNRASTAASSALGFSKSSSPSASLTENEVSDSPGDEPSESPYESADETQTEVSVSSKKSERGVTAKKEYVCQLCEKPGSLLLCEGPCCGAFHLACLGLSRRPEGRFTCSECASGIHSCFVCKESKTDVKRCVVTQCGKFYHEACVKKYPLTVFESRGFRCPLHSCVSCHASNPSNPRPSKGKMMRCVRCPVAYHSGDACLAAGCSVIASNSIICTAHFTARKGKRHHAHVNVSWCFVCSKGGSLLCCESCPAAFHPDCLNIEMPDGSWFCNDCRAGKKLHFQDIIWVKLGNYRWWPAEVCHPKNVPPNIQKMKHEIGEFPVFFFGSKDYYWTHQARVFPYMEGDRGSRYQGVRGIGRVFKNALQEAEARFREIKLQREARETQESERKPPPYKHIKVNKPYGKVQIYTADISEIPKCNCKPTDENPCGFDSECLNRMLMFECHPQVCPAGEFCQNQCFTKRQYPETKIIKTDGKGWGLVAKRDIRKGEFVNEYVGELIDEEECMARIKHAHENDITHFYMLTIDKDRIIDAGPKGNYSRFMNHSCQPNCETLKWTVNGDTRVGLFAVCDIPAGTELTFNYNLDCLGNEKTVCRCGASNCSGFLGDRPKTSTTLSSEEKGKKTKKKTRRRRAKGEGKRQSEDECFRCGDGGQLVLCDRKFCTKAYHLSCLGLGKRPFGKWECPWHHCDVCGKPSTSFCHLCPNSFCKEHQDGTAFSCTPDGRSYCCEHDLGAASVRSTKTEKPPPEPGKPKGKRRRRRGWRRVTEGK
Numbers without * were called inactive; i = inactive; ? = inconclusive; . = not tested or not shown.

SMILES	ALR H2O2 inh	SUMO Mot1 rescue	CASP6 VEID inh	Glyco luc inh	CDK5 p35 inh	NSD2 inh
C[C@H](CO)N1C[C@H](C)[C@H](CN(C)S(=O)(=O)c2ccc(F)cc2)OCCCC[C@H](C)Oc2ccc(NC(=O)C3CCCCC3)cc2C1=O	.	.	1.8	.	.	.
CS(=O)(=O)c1ccc(C(=O)Nc2cccc(-c3nc4ccccc4[nH]3)c2)cc1	98.7*	3.9	-2.4	3.5	0.1	-3.9
O=C(CSC1CCCCC1)N1CCN(c2ccccc2)CC1	98.0*	-14.2	.	3.6	0.4	10.5
CO[C@@H](C(=O)N(C)C[C@@H]1OCc2ccccc2-c2ccccc2C(=O)N([C@@H](C)CO)C[C@H]1C)c1ccccc1	.	.	0.5	.	.	.
CCOC(=O)N1CCN(c2c(NCCCN(CC)c3cccc(C)c3)c(=O)c2=O)CC1	99.0*	-2.9	.	0.7	-0.9	3.4
Cc1cccn2cc(-c3cccc(S(=O)(=O)N4CC(C)OC(C)C4)c3)nc12 (configuration not stated)	96.9*	-2.0	0.8	1.0	-0.5	0.8
Cc1cc(=O)[nH]c(SCC(=O)c2ccc(Cl)cc2)n1	.	.	.	.	.	-1.6
Cn1c(=O)[nH]c(=O)c2c1nc(NN)n2CCOc1ccccc1	.	-4.2	-0.3	61.4*	0.4	1.3
COc1ccc(CNC(=O)C[C@H]2C[C@@H]3c4cc(NC(=O)NC5CCCC5)ccc4O[C@@H]3[C@@H](CO)O2)cc1	.	.	0.3	.	.	.
CC(C)C(=O)Nc1ccc(-c2nc3ncccc3o2)cc1	15.3	-7.7	-7.2	-15.1	-0.2	14.6
O=C(N/N=C\c1ccc(Cl)cc1)c1sccc1-n1cccc1	.	0.8	.	-0.6	-0.7	-0.7
CC(=O)N(C)C1=C(N2CCOCC2)C(=O)c2ccccc2C1=O	-40.3	13.2	.	-20.4	2.6	97.6*
C[C@@H]1CN([C@@H](C)CO)S(=O)(=O)c2ccc(C#CCN(C)C)cc2O[C@H]1CN(C)Cc1ccccc1	.	.	0.3	.	.	.
C/C(=N\Nc1ccc(Cl)cc1)c1ccncc1	99.2*	15.5	-0.7	-1.2	0.2	0.5
O=C(N[C@@H]1CC[C@@H](CC(=O)N2CCC(Cc3ccccc3)CC2)O[C@H]1CO)c1cnccn1	.	.	1.2	.	.	.
COc1cccc(-c2nc(CS(=O)(=O)CC(=O)N3CCN(C4CCCCC4)CC3)c(C)o2)c1	98.7*	-13.6	1.3	-2.1	-1.2	.
COc1ccccc1N1C(=O)Cc2ccccc2C1=O	2.7	13.0	48.8*	0.9	1.5	.
Cc1cccc(N2C(=O)Cc3ccccc3C2=O)c1	.	-9.3	48.0*	1.9	-1.9	3.9
COc1ccc(C=CC(=O)c2ccc(OC)c(OC)c2O)cc1OC	.	.	-0.2	36.6*	-0.7	4.5
C=CCc1c(C)nc(C)nc1N/N=C/c1ccc(N(C)C)cc1	98.8*	-11.6	.	0.1	0.3	1.2
O=C(C1CC1)N1CCN=C1SCc1ccc(F)cc1	99.7*	4.7	-0.8	0.4	1.2	.
Cc1ccc(Nc2c(-c3ccccn3)nc3cccc(C)n23)cc1	98.9*	-24.2	3.6	1.8	0.9	35.8
C[C@@H]1CCCCO[C@H](CN(C)C(=O)CCCN(C)C)[C@@H](C)CN([C@H](C)CO)C(=O)c2cc(NC(=O)Nc3ccc(F)cc3)ccc2O1	.	.	-1.6	.	.	.
CCc1ccc(CNc2ccc3c(c2)ncn3C(C)(C)C)cc1	74.6	8.5	-2.8	-7.1	1.5	28.3
COC(=O)c1c(SCc2ccc(C#N)cc2)nc(=O)[nH]c1C	43.8	-0.2	2.5	-2.3	-1.5	-2.6
SMILES	ALR H2O2 inh	SUMO Mot1 rescue	CASP6 VEID inh	Glyco luc inh	CDK5 p35 inh	NSD2 inh
Cc1ccc(NC(=O)/C(C#N)=N/Nc2ccc(C(=O)O)cc2)c(C)c1	76.2*	98.0	-0.2	-0.7	1.0	-3.2
O=C(/C=C/c1cccs1)Nc1scc(-c2ccccc2)c1C(=O)O	.	.	53.6*	-11.6	-3.5	.
C=CCc1c(C)nc(-c2ccccc2)nc1Nc1ccc(O)cc1	99.0*	5.0	.	-0.9	0.8	3.3
COc1ccc(N2CCN(C(=O)CCN3C(=S)NC(C)(C)CC3C)CC2)cc1 (configuration not stated)	88.4*	-23.9	1.5	1.0	3.6	-3.2
CCOc1cc(CNn2cn[nH]c2=S)cc(Cl)c1OCc1ccccc1F	90.4*	5.6	-1.2	-0.7	-0.7	6.3
O=C1/C(=C\c2cc(Br)cc(Br)c2O)SC(=S)N1Cc1ccccc1	13.1	196.5	.	-3.2	6.0	8.1
N#CC1=C(N2CCOCC2)/C(=C\c2ccccc2)CC1	93.3*	4.0	-0.6	-0.9	-0.5	-14.6
CCn1c(SCC(=O)N2CCCCC2)nc2c(c1=O)SC(C)C2 (configuration not stated)	18.4	21.8	-0.3	1.9	0.0	.
O=C(NCCc1ccccc1)C(=O)NCC1CCCN1S(=O)(=O)c1cccs1 (configuration not stated)	-10.3	355.1*	1.3	-4.5	-0.6	-1.1
Cc1noc(C)c1S(=O)(=O)Nc1ccc2c(c1)C(=O)N([C@H](C)CO)C[C@@H](C)[C@H](CN(C)S(=O)(=O)c1ccc(F)cc1)OCCCC[C@@H](C)O2	.	.	3.3	.	.	.
CC(=O)N(C)C[C@@H]1Oc2cc(C#CC(C)(C)O)ccc2S(=O)(=O)N([C@@H](C)CO)C[C@H]1C	.	.	0.0	.	.	.
CCS(=O)(=O)Nc1ccc2c(c1)C(=O)N(C)[C@H]1CC[C@@H](CC(=O)NCc3ccc(OC)cc3)O[C@H]1CO2	.	.	0.0	.	.	.
CC1(C)CC(=O)C2=C(C1)Nc1ccccc1NC2c1cccnc1 (configuration not stated)	?	1.3	1.0	0.8	0.0	-0.5
COc1cc(/C=C2\CC/C(=C\c3cc(OC)c(O)c(OC)c3)C2=O)cc(OC)c1O	43.5	5.9	49.3*	-1.3	0.8	61.7*
Cc1ccc(N2CC(C)Cn3c2nc2c3c(=O)[nH]c(=O)n2C)cc1 (configuration not stated)	.	.	1.4	3.0	3.5	-0.7
COC(=O)NCC(c1ccco1)N1CCN(c2ccc(OC)cc2)CC1 (configuration not stated)	89.5*	7.1	-2.6	-0.1	0.8	.
COc1ccc(-c2nc(CS(=O)CC(=O)N3CCN(C)CC3)c(C)o2)cc1OC (configuration not stated)	98.9*	-5.3	1.2	4.7	1.6	.
COc1ccc(CCNC(=O)COC(=O)c2ccc([N+](=O)[O-])o2)cc1	-13.0	-3.8	58.6*	-1.0	1.4	14.6
O=C(O)CC/C(=N\Nc1ccc([N+](=O)[O-])cc1)c1ccccc1	98.4*	367.3*	5.2	1.3	-1.0	4.0
C[C@@H]1CN([C@H](C)CO)S(=O)(=O)c2ccc(-c3cccnc3)cc2O[C@H]1CN(C)Cc1cncnc1	.	.	-1.5	.	.	.
C[C@H](CO)N1C[C@H](C)[C@@H](CN(C)C(=O)Nc2ccc3c(c2)OCO3)OCCCC[C@H](C)Oc2ccc(N(C)C)cc2C1=O	.	.	-0.6	.	.	.
CCN1/C(=C\C=C2\C(=O)N(C)C(=S)N2C)Sc2ccccc21	20.7	-14.5	2.5	-3.8	0.9	2.3
Cc1ccc(OCCn2cc(/C(N)=N/O)c3ccccc32)cc1C	77.7*	6.9	.	4.2	2.4	14.2

Screening results from PubChem.
